From the supplement of paper PMC10477191 come the findings set out here.

± gives the standard deviation of the averaged measurements.

Common to all, as to experiment: odor-evoked OSN spike response (post minus pre-stimulus); higher = stronger neuronal excitation
Conditions in all cases: odor dilution: 10^-4

For test [1], the system named is Drosophila ezoana antennal basiconic sensillum ab8. In outline: (§1)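 The response is the change in spike frequency between pre-stimulus and post-stimulus windows, averaged over replicate sensilla. Both windows lasted 1 second, and spikes were counted with Auto Spike software. Single sensillum recordings used a tungsten electrode at the base of antennal basiconic sensilla on restrained adult flies, with up to 3 sensilla per fly, and odorant at 10^−4 in mineral oil or DMSO (10 µl on filter paper) was delivered as a 500 ms pulse into a charcoal-filtered, humidified 1.5 l min^−1 air stream.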

Test [2] relates to Drosophila virilis antennal basiconic sensillum AB7. In outline: as §1
In test [3] the test system is Drosophila ezoana antennal basiconic sensillum ab9. In outline:
as §1

Test [4] has as its system Drosophila virilis antennal basiconic sensillum AB6. In outline:
as §1

Test [5] deals with Drosophila virilis antennal basiconic sensillum AB8. In outline:
as §1

Test [6] deals with Drosophila virilis antennal basiconic sensillum AB9. In outline: as §1
Test [7] has as its system Drosophila ezoana antennal basiconic sensillum ab3. In outline: as §1
Test [8] concerns Drosophila virilis antennal basiconic sensillum AB2. In outline:
as §1

Test [9] deals with Drosophila ezoana antennal basiconic sensillum ab2. In outline: as §1
Test [10] concerns Drosophila virilis antennal basiconic sensillum AB1. In outline: as §1
Test [11] concerns Drosophila virilis antennal basiconic sensillum AB3. In outline: as §1
Test [12] relates to Drosophila ezoana antennal basiconic sensillum ab1. In outline: as §1
The test system of test [13] is Drosophila virilis antennal basiconic sensillum AB11. In outline:
as §1

The subject of test [14] is Drosophila ezoana antennal basiconic sensillum ab4. In outline: as §1

Take `CCCC(O)CC` (stereo not given) [3-hexanol]: the results for the “odor-evoked OSN spike response” value in [1] and in test [2] were 52.3 ± 27 spikes/s and 57 ± 28 spikes/s, respectively.
As for `C=CC(O)CCCCC` (stereo not given) [1-octen-3-ol], the “odor-evoked OSN spike response” value worked out at 118 ± 51 spikes/s in test [1]; 50.6 ± 26 spikes/s in test [3]; 114 ± 44 spikes/s in test [4]; 106 ± 11 spikes/s in [2]; 113 ± 14 spikes/s in test [5].
Regarding `CCC(=O)OCCC(C)C` [Isopentyl propionate], the “odor-evoked OSN spike response” value in test [1] came out at 79 ± 39 spikes/s; in test [3], 66.7 ± 31 spikes/s; in test [5], 56.8 ± 27 spikes/s; in [6], 86.6 ± 27 spikes/s.
For `CC(C)=CCCC(C)=CC=O` (mixture of isomers) [citral], the entries for the “odor-evoked OSN spike response” value in test [7] and in test [3] were 52.2 ± 25 spikes/s and 55.8 ± 30 spikes/s, respectively.
In the case of `CCCC(=O)OCC` [ethyl butanoate], the “odor-evoked OSN spike response” value was 71.9 ± 26 spikes/s in test [8], 68.8 ± 9.7 spikes/s in test [2] and 75.9 ± 26 spikes/s in test [6].
In the case of `CCOC(=O)CC(C)O` (stereo not given) [Ethyl-3-hydroxybutyrate], the “odor-evoked OSN spike response” value in [9] is 60.9 ± 32 spikes/s; in test [7], 133 ± 55 spikes/s; in test [1], 108 ± 45 spikes/s; in test [3] it was 59.2 ± 23 spikes/s; in test [10], 70.5 ± 24 spikes/s; in [11], 167 ± 54 spikes/s. Besides, the “odor-evoked OSN spike response” value in test [4] amounted to 63.2 ± 25 spikes/s; in [2], 85.6 ± 14 spikes/s; in [5], 53 ± 9.4 spikes/s; in test [6] it was 58.3 ± 24 spikes/s.
As for `COC(=O)c1ccccc1O` [Methyl salicylate], the “odor-evoked OSN spike response” value in test [12] turned out to be 52.1 ± 33 spikes/s; in [7], 64.8 ± 22 spikes/s; in [10], 49 ± 22 spikes/s.
Consider `CC(=O)OCCC(C)C` [Isopentyl acetate], for which the “odor-evoked OSN spike response” value in test [7] worked out at 55.5 ± 29 spikes/s; in test [1] it was 73.6 ± 38 spikes/s; in test [3] it was 56.7 ± 36 spikes/s; in [6], 81.4 ± 33 spikes/s.
As for `CCCCCCCC(C)=O` [2-nonanone], the “odor-evoked OSN spike response” value in test [7] turned out to be 57.8 ± 38 spikes/s.
On to `CCOC(=O)C(C)O` (stereo not given) [Ethyl lactate], for which the “odor-evoked OSN spike response” value is 70.3 ± 53 spikes/s in test [12]; 129 ± 36 spikes/s in test [7]; 51.4 ± 27 spikes/s in [1]; 66.3 ± 26 spikes/s in [3]; 128 ± 32 spikes/s in [10]; 156 ± 44 spikes/s in test [11]. The “odor-evoked OSN spike response” value in test [4] came to 50 ± 22 spikes/s; in [2] it was 52.6 ± 7.5 spikes/s; in test [5], 44.8 ± 12 spikes/s; in [6] it was 72.4 ± 20 spikes/s.
Turning to `CC(C)OC(=O)c1ccccc1` [isopropyl benzoate], the “odor-evoked OSN spike response” value was determined as 91.2 ± 45 spikes/s in test [9]; 54.9 ± 29 spikes/s in test [7]; 58.6 ± 20 spikes/s in test [3]; 54 ± 12 spikes/s in [13]; 45.6 ± 23 spikes/s in [8].
Consider `CCOC(C)=O` [Ethyl acetate], for which the “odor-evoked OSN spike response” value in test [12] amounted to 56.4 ± 35 spikes/s; in test [7] it was 60.2 ± 27 spikes/s; in test [10] it was 69.2 ± 27 spikes/s; in test [8], 65 ± 20 spikes/s.
On to `CCOC(=O)c1ccccc1` [ethyl benzoate], for which the “odor-evoked OSN spike response” value in test [9] is 69.5 ± 30 spikes/s; in test [7], 64 ± 27 spikes/s; in test [3], 105 ± 28 spikes/s; in [13], 23.1 ± 7.8 spikes/s; in [6], 85.5 ± 21 spikes/s.
Take `CC(C)CCO` [Isopentyl alcohol]: the “odor-evoked OSN spike response” value in test [1] worked out at 65.8 ± 25 spikes/s; in test [2], 51.2 ± 14 spikes/s.
`CCCCC(C)=O` [2-hexanone]: the results for the “odor-evoked OSN spike response” value in [7] and in [2] were 52.9 ± 26 spikes/s and 50.8 ± 8.6 spikes/s, respectively.
For the compound `CC(=O)C(C)O` (stereo not given) [acetoin], the “odor-evoked OSN spike response” value in test [12] was 79.9 ± 48 spikes/s; in test [7], 135 ± 51 spikes/s; in test [3], 57.3 ± 30 spikes/s; in test [10], 82.8 ± 39 spikes/s; in test [11], 226 ± 54 spikes/s; in test [6], 97.4 ± 24 spikes/s.
As for `CCCCCCO` [1-hexanol], the “odor-evoked OSN spike response” value in test [7] was found to be 53 ± 23 spikes/s; in test [1] it was 176 ± 44 spikes/s; in test [2], 61.4 ± 22 spikes/s; in test [5], 239 ± 25 spikes/s; in test [6], 28.8 ± 14 spikes/s.
As for `CCc1ccc(O)c(OC)c1` [4-Ethylguaiacol], in test [7], the “odor-evoked OSN spike response” value is 57.6 ± 32 spikes/s.
`CCCCCC(C)=O` [2-heptanone]: the “odor-evoked OSN spike response” value came out at 64.7 ± 28 spikes/s in test [7], 54.2 ± 25 spikes/s in test [1] and 155 ± 25 spikes/s in test [2].
In the case of `CCCCC(C)O` (stereo not given) [2-hexanol], the “odor-evoked OSN spike response” value in [7] was 55 ± 32 spikes/s; in [2] it was 61.4 ± 9.6 spikes/s.
As to `COc1ccccc1O` [guaiacol], the “odor-evoked OSN spike response” value is 50.8 ± 26 spikes/s in test [3] and 73.3 ± 47 spikes/s in test [4].
Turning to `CCCCCCCC(C)O` (stereo not given) [2-nonanol], in test [7], the “odor-evoked OSN spike response” value worked out at 55 ± 26 spikes/s.
Turning to `CCCCCCCC/C=C\CCCCCCCC(=O)O` [Oleic acid], the “odor-evoked OSN spike response” value in [9] worked out at 43.9 ± 26 spikes/s.
On to `CCCCCOC(C)=O` [pentyl acetate], for which the “odor-evoked OSN spike response” value in test [12] is 62.6 ± 43 spikes/s; in [7], 120 ± 29 spikes/s; in [1] it was 122 ± 45 spikes/s; in test [3] it was 67.9 ± 29 spikes/s; in [11] it was 121 ± 16 spikes/s; in test [2] it was 75.4 ± 13 spikes/s. Besides, the “odor-evoked OSN spike response” value in test [5] was determined as 119 ± 24 spikes/s; in test [6], 80 ± 39 spikes/s.
For `C[C@H]1CCC[C@@]2(C)CCCC[C@]12O` [geosmin], the “odor-evoked OSN spike response” value in test [14] is 119 ± 39 spikes/s.
For the compound `CCCC(=O)OCc1ccccc1` [benzyl butyrate], the entries for the “odor-evoked OSN spike response” value in test [9], in test [3] and in test [8] were 43.7 ± 32 spikes/s, 56.9 ± 30 spikes/s and 58.8 ± 31 spikes/s, respectively.
`CCCCCC(=O)OCC` [ethyl hexanoate]: the “odor-evoked OSN spike response” value in test [7] stood at 141 ± 28 spikes/s; in test [1] it was 77.2 ± 32 spikes/s; in test [3] it was 56.8 ± 31 spikes/s; in test [11] it was 153 ± 23 spikes/s; in test [2], 49 ± 24 spikes/s; in [5], 66.1 ± 8.9 spikes/s. For the same compound, in [6], the “odor-evoked OSN spike response” value came out at 67.4 ± 21 spikes/s.
Consider `COC(=O)c1ccccc1` [methyl benzoate], for which the “odor-evoked OSN spike response” value in test [9] turned out to be 55.9 ± 36 spikes/s; in test [3], 125 ± 48 spikes/s; in test [6], 86.1 ± 27 spikes/s.
`CCCOC(C)=O` [propyl acetate]: the “odor-evoked OSN spike response” value in test [7] came out at 50 ± 27 spikes/s; in test [1] it was 51 ± 32 spikes/s; in [3], 60.9 ± 37 spikes/s; in test [6], 84.2 ± 24 spikes/s.
Consider `C/C=C/C(=O)OCC` [Ethyl crotonate], for which the “odor-evoked OSN spike response” value in [9] amounted to 61.5 ± 39 spikes/s; in test [3] it was 50.1 ± 30 spikes/s; in test [8] it was 47.5 ± 26 spikes/s.
As for `CCCC(=O)CC` [3-hexanone], the “odor-evoked OSN spike response” value came out at 59.3 ± 31 spikes/s in test [12]; 52 ± 27 spikes/s in test [7]; 51.3 ± 35 spikes/s in [3]; 76 ± 7.4 spikes/s in [10]; 65.5 ± 27 spikes/s in [6].
For `CC(=O)c1ccccc1` [Acetophenone], the “odor-evoked OSN spike response” value in [1] was determined as 71.8 ± 25 spikes/s; in [3], 68.3 ± 26 spikes/s.
Consider `OCCc1ccccc1` [2-phenylethanol], for which, in test [1], the “odor-evoked OSN spike response” value is 63.9 ± 26 spikes/s.
As for `CCCCCCOC(C)=O` [Hexyl acetate], the “odor-evoked OSN spike response” value in [7] was 121 ± 33 spikes/s; in [1], 88.7 ± 39 spikes/s; in [5], 35.3 ± 18 spikes/s; in test [6] it was 53.3 ± 21 spikes/s.
Consider `CC(O)C(C)O` (stereo not given) [2,3-Butanediol], for which the “odor-evoked OSN spike response” value in test [12] stood at 68.2 ± 35 spikes/s; in test [7], 51.5 ± 25 spikes/s; in test [10], 71.5 ± 10 spikes/s; in test [11] it was 67.8 ± 30 spikes/s; in test [2] it was 66.2 ± 17 spikes/s.
For the compound `CC(=O)CCC=C(C)C` [6-methyl-5-hepten-2-one], the “odor-evoked OSN spike response” value in test [2] was determined as 150 ± 34 spikes/s.
